In PubChem BioAssay AID2561 (National Center for Advancing Translational Sciences (NCATS), 2010):
Results filed as inconclusive are left out. Entries that show only a call come without a potency. Activity calls are given as the source filed them. Calls follow the shape of the dose curve; as a rule, active = well fitted inhibition curve with a large enough effect; inconclusive = small, poorly fitted or top-dose-only effect, or effect the other way; inactive = flat fitted curve, though single readings scatter.
Potency is read from the fitted curve at half-maximal effect.

The compounds below were run against Pyruvate kinase (Leishmania mexicana) (UniProt Q27686) (assay: Confirmation Assay for Inhibitors of Leishmania Mexicana Pyruvate Kinase (LmPK): for Probe SAR). Details: purified LmPK, ATP generation, Kinase-Glo luminescence; series mostly up to 57.5 µM.
Sequence of Pyruvate kinase (Leishmania mexicana) (Q27686 whole entry, looked up): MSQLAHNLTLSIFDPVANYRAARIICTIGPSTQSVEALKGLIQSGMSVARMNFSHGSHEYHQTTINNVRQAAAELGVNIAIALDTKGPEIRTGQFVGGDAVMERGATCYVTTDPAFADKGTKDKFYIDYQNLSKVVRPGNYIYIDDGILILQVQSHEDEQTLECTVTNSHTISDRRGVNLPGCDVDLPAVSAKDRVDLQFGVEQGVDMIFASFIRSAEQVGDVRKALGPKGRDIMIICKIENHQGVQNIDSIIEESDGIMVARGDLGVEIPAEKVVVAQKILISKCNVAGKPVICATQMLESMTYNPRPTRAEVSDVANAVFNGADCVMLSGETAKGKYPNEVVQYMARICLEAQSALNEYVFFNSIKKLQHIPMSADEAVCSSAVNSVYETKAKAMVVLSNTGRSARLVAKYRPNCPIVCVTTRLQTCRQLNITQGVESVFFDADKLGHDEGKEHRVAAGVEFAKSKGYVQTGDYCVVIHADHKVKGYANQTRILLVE
Excerpt: NIH Chemical Genomics Center [NCGC] Malcolm Walkinshaw, Hugh Morgan, Linda Gilmore University of Edinburgh, UK MLPCN Grant: 1 R03 MH085697-01 NCGC Assay Overview: Pyruvate kinase (L. Mexicana) (LmPK) enzyme was supplied as a highly purified (>95% pure) sulphate-free preparation from University of Edinburgh, UK and assayed for its ability to generate ATP from ADP using phosphoenolpyruvate (PEP) as a substrate. ATP generation was detected in a coupled reaction by luciferase-mediated luminescence, an ATP-dependent process. Pyruvate kinase substrates, PEP and ADP, were present in the assay at Km and approximately 10-fold below Km respectively. The enzyme was assayed at an intermediate level of activity to screen for both inhibitors and activators.
NCGC Assay Protocol Summary: Three uL of enzyme mix (kept on ice) in assay buffer (50 mM Imidazole pH7.2, 50 mM KCl, 7 mM MgCl2, 0.01% Tween 20, 0.05% BSA) containing PEP (0.5 mM final concentration) and LmPK (0.1 nM final concentration) was dispensed into white solid bottom 1,536 well microtiter plates. 23 nL of compound were delivered by a pin tool and 1 uL of ADP mix in assay buffer (r.t; 0.1 mM final ADP concentration) was added. Plates were incubated at room temperature for 1 hour. Two uL of detection mix (Kinase-Glo, Promega; at 4 degree Celsius protected from light) was added and luminescence read by a ViewLux (Perkin Elmer) at 1 second exposure/plate. Data were normalized to the uninhibited and AC100 inhibition (no enzyme). To monitor activation, the first column contained a five-fold concentration of LmPK (0.5 nM).
`Cc1ccccc1N(C)C1=N[S+](=O)([O-])c2ccccc21` was tested, and the Potency was “inactive”.
`O=C1c2ccccc2C(=O)N1c1cccc2ncccc12` was tested, and the Potency was “inactive”.
For `Cc1ccc(-c2nc3cccc(C)n3c2Nc2ccc(F)cc2)o1`, the Potency was “inactive”.
For `COc1cccc(N2C(=O)c3ccccc3C2=O)c1`, the Potency was “inactive”.
With `COc1ccccc1NS(=O)(=O)c1ccc2c(c1)CCC(=O)N2` the Potency was “inactive”.
For `Cc1ccc(C)c(SC2=NS(=O)(=O)c3cc(C(=O)NCc4ccccc4)ccc32)c1`, the Potency was 5.8 µM (active).
For `O=S1(=O)N=C(N2CCOCC2)c2ccccc21`, the Potency was “inactive”.
With `O=C1c2ccccc2C(=O)N1c1ccc(O)cc1` the Potency was “inactive”.
For `Cc1ccc(NS(=O)(=O)c2ccc3c(c2)CC(=O)N3C)cc1C`, the Potency was “inactive”.
`Cc1cccc(NS(=O)(=O)c2ccc3c(c2)CCC(=O)N3)c1` was tested, and the Potency was “inactive”.
In the case of `O=C1NS(=O)(=O)c2cc3c(cc21)C(=O)NS3(=O)=O`, the Potency is reported as “inactive”.
For `COC(=O)c1ccccc1S(=O)(=O)Nc1cc(=O)c2ccccc2[nH]1`, the Potency was “inactive”.
`Nc1ccc2c(c1)S(=O)(=O)NC2=O` was tested, and the Potency was “inactive”.
`Nc1ccccc1OC1=NS(=O)(=O)c2ccccc21` was tested, and the Potency was “inactive”.
`Cn1c2cc(S(C)=O)sc2c2cnn(Cc3cccc(N)c3)c(=O)c21` (stereo not given) was tested, and the Potency was “inactive”.
With `Cc1ccc(-c2nc3ccccn3c2Nc2ccc(F)cc2)o1` the Potency was “inactive”.
With `Cc1ccc(OC2=NS(=O)(=O)c3ccccc32)cc1` the Potency was 12.5 µM (active).
For `COc1ccc(OC2=NS(=O)(=O)c3ccccc32)cc1`, the Potency was 4.31 µM (active).
In the case of `O=S1(=O)N=C(Sc2ccc3c(c2)OCCO3)c2ccccc21`, the Potency is reported as 3.66 µM (active).
`O=C1CCc2cc(S(=O)(=O)Nc3ccc4ccccc4c3)ccc2N1` was tested, and the Potency was “inactive”.
With `Cc1ccc(C)c(SC2=NS(=O)(=O)c3ccccc32)c1` the Potency was 4.11 µM (active).
For `Cc1ccc(NS(=O)(=O)c2ccc3c(c2)CCCC(=O)N3)cc1C`, the Potency was “inactive”.
`O=C1c2ccccc2C(=O)N1Cc1ccncc1` was tested, and the Potency was “inactive”.
With `Cc1ccc(NS(=O)(=O)c2cc3c(cc2Br)NC(=O)CO3)cc1C` the Potency was “inactive”.
`O=C1CCc2cc(S(=O)(=O)Nc3ccc(-c4ccccc4)cc3)ccc2N1` was tested, and the Potency was “inactive”.
With `O=C1NS(=O)(=O)c2cc(Br)ccc21` the Potency was “inactive”.
With `N#Cc1ccccc1OC1=NS(=O)(=O)c2ccccc21` the Potency was 5.8 µM (active).
With `Cc1ccc(C)c(NC2=NS(=O)(=O)c3ccccc32)c1` the Potency was “inactive”.
`COC(=O)c1ccc2c(c1)S(=O)(=O)NC2=O` was tested, and the Potency was “inactive”.
In the case of `O=S(=O)(Nc1ccc(O)c(NS(=O)(=O)c2ccccc2)c1)c1ccccc1`, the Potency is reported as “inactive”.
With `COc1ccc(NS(=O)(=O)c2ccc3c(c2)CCC(=O)N3)cc1` the Potency was “inactive”.
With `COc1ccccc1N1C(=O)c2ccccc2C1=O` the Potency was “inactive”.
`CC(=O)Nc1ccc(OC2=NS(=O)(=O)c3ccccc32)cc1` was tested, and the Potency was 4.11 µM (active).
With `CSc1cc2c(s1)c1cnn(Cc3cccc(O)c3)c(=O)c1n2C` the Potency was “inactive”.
In the case of `O=C1NS(=O)(=O)c2ccccc21`, the Potency is reported as “inactive”.
`Cc1ccc(N2C(=O)c3ccccc3C2=O)c(C)c1` was tested, and the Potency was “inactive”.
In the case of `Cc1ccccc1Nc1c(-c2ccc(Cl)s2)nc2ccccn12`, the Potency is reported as “inactive”.
For `COc1ccc(N2C(=O)c3ccccc3C2=O)cc1`, the Potency was “inactive”.
`O=C1c2ccccc2C(=O)N1c1ccc2ncccc2c1` was tested, and the Potency was “inactive”.
With `Cc1ccc(C)c(SC2=N[S+](=O)([O-])c3cc(C(=O)Nc4ccc5ncccc5c4)ccc32)c1` the Potency was “inactive”.
